Results filed as inconclusive are left out. Calls of active or inactive are those of the source. Unless noted, calls come from the whole dose curve; as a rule, active = well fitted curve in the direction sought with a large enough effect; inconclusive = small, poorly fitted or top-dose-only effect, or another doubt; inactive = no such curve, though single readings can be large; an effect the other way counts as inactive or inconclusive.
Legend:
[1] = target: Cytochrome P450 1A2 (Homo sapiens) (UniProt P05177); experiment: p450-cyp1a2 (AID 410; calls by dose curve; note: potency is the fitted concentration of half-maximal effect)
Outline: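 Luminescent demethylation readout: Luciferin-ME (100uM, equal to Km) turned over by 20nM CYP1A2 for 60 min at room temperature after NADPH regeneration addition, following 10 min compound preincubation. Normalization used 57 uM furafylline as full inhibition.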

[2] = NFAT Signaling Pathway (AID 444; active = well fitted curve in either direction with a large enough effect, not every such curve was filed as active;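 note: carbachol stimulus at about its EC50 of 1 µM final; % is set by controls: 0 for no effect and ±100 for the full control effect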); details: Jurkat NFAT-bla M1, carbachol, beta-lactamase ratio, 5 h; at 7.69 µM (top of the series) unless noted
Outline: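 Jurkat cells carrying an NFAT-driven β-lactamase reporter and co-transfected muscarinic M1 receptor were treated with compound plus carbachol (1 uM final, an EC50 level) for 5 h at 37 °C. CCF4 loading followed for 1 h at RT; 460/530 nm ratio gave %activity.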

[3] = Stat Signaling Pathway (AID 446; active = well fitted curve in either direction with a large enough effect, not every such curve was filed as active;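 note: ME-180 cervical cancer cells given 40 pM IL-6 alongside compound; SIE-controlled beta-lactamase reporter measured as 460/530 nm FRET emission ratio; % is set by controls: 0 for no effect and ±100 for the full control effect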); details: ME-180 SIE beta-lactamase reporter, IL-6 stimulated, 5 h; at 7.69 µM (top of the series) unless noted
Outline: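 Normalization used AC90 stimulation (300 pM IL-6) and AC90 inhibition (125 nM pan-JAK inhibitor at 40 pM IL-6). The underlying signal is SIE-driven beta-lactamase in ME-180 cells after 5 h IL-6 exposure with compound.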

[4] = target: Glucocorticoid receptor (Homo sapiens) (UniProt P04150); experiment: GR-GFP Redistribution (AID 450;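 active = compounds whose dose series gives a full or clear partial fitted curve of increased nuclear translocation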; note: potency is the fitted concentration of half-maximal effect); details: U2OS GR-GFP nuclear translocation, laser cytometry, 2 h
[5] = target: Glucocorticoid receptor (Homo sapiens) (UniProt P04150); experiment: GR-EFC Redistribution (AID 451; calls by dose curve; note: potency is the fitted concentration of half-maximal effect); details: CHO-K1 GR-EFC translocation, beta-gal luminescence, 2 h
Outline: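 CHO-K1 cells stably expressing nuclear-localized β-gal enzyme acceptor and GR fused C-terminally to the enzyme donor fragment; ligand-driven nuclear translocation restores β-gal by complementation. Compounds titrated up to 46 uM final, 2 h at 37 °C; luminescence read.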

[6] = target: Mitogen-activated protein kinase 10 (Mus musculus) (UniProt Q61831); experiment: JNK3 AlphaScreen Assay (AID 530; active = well fitted curve in either direction with a large enough effect, not every such curve was filed as active;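 note: kinase came from lysate of stimulated human HepG2 cells; signal reports phosphorylation of biotinylated GST-cJun 1-79 at Ser73 with 10 µM ATP; % is set by controls: 0 for no effect and ±100 for the full control effect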)
Outline: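 Phosphorylation of biotinylated GST-cJun(1-79) at Ser73 is measured by AlphaScreen proximity luminescence. Enzyme is JNK3 in HepG2 lysates activated with interleukin-1beta and tumor necrosis factor alpha; ATP is 10 uM final.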

[7] = target: 3',5'-cyclic-AMP phosphodiesterase 4B (Homo sapiens) (UniProt Q07343); experiment: qHTS Assay for Inhibitors of PDE-IV (AID 607; active = well fitted activation curve with a large enough effect in the main read-out, with a control signal flat, not every such curve was filed as active; note: % of control where 0% means no effect)
Outline: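 HEK293 ACTOne cells with CNG channel (1000/well), endogenous PDE4; membrane potential dye, compounds up to 22.9 uM final. Fluorescence Ex 535/Em 590; RO 20-1724 (100 uM final) as reference.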

[8] = target: Cytochrome P450 3A4 (Homo sapiens) (UniProt P08684); experiment: qHTS Assay for Activators of Cytochrome P450 3A4 (AID 885); note: nearly all actives have a fitted effect of over 65% in size
Outline: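 Human CYP3A4 dealkylates Luciferin-PPXE to luciferin, which luciferase detection converts to light. Substrate was at its KM (25uM), buffer 200mM KPO4, reaction 60 min at RT.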

[9] = qHTS Assay for Lipid Storage Modulators (AID 1519; calls by dose curve); details: Drosophila S3 cells, BODIPY lipid droplet/cell ratio, laser cytometry, cells loaded with oleic acid; for activity change, negative = inhibition: at 57.5 µM (top of the series)
Outline: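 Cells seeded at 5,000 per well were treated with compounds over a concentration series and loaded with oleic acid (400 uM, as added). Lipid droplet fluorescence (488 nm excitation, 500-530 nm channel) was read by laser-scanning cytometry and normalized to 20 uM Triacsin C.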

[10] = target: Dual specificity protein kinase CLK4 (Homo sapiens) (UniProt Q9HAZ1); experiment: qHTS Assay for Inhibitors of CDC-like Kinase 4 (Kinase-Glo Assay) (AID 1770); note: nearly all actives have a fitted effect of over 65% in size; note: potency is the fitted concentration of half-maximal effect
Outline: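 Readout: Kinase-Glo luminescence from ATP left after a 4.5 h room-temperature reaction of 25 nM Clk4 with 100 uM RS peptide and 1 uM ATP (final). Buffer: 25 mM Tris pH 7.5, 10 mM MgCl2.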

[11] = target: Dual specificity protein kinase CLK4 (Homo sapiens) (UniProt Q9HAZ1); experiment: qHTS Assay for Inhibitors of CDC-like Kinase 4 (ADP-Glo Assay) (AID 1771); note: nearly all actives have a fitted effect of over 70% in size; note: potency is the fitted concentration of half-maximal effect
Outline: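 ADP production was read by ADP-Glo luminescence after residual ATP depletion, following 1 h room-temperature reaction of 25 nM Clk4, 1 uM ATP and 100 uM RS peptide with MgCl2, EGTA, DTT and Triton X-100.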

[12] = target: Ubiquitin carboxyl-terminal hydrolase 1 (Homo sapiens) (UniProt O94782); experiment: Inhibitors of USP1/UAF1: Pilot qHTS (AID 504865); note: nearly all actives have a fitted effect of over 35% in size; note: potency is the fitted concentration of half-maximal effect
Outline: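 1nM USP1/UAF1 + cpd, 15 min RT; start w/ Ub-Rho 150nM final; kinetic FL 480/540 nm, 6 reads q60 s. Buffer 50mM HEPES pH 7.8, 0.5mM EDTA, 1mM TCEP, 0.01% Tween-20, 0.1 mg/ml BSA.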

[13] = target: Dual specificity protein kinase CLK4 (Homo sapiens) (UniProt Q9HAZ1); experiment: qHTS Assay for Inhibitors of CDC-like Kinase 4 (ADP-FP Assay) (AID 1795);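 note: recombinant human CLK4 phosphorylating RS repeat peptide at 1 µM ATP; % is set by controls: 0 for no effect and ±100 for the full control effect; nearly all actives have a fitted effect of over 60% in size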
Outline: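 FP readout: Orange Transcreener ADP2 tracer (4 nM) plus ADP antibody, read after 30 min at room temperature. Kinase step: 6.25 nM Clk4, 100 uM RS peptide, 1 uM ATP, pH 7.5, 1 h.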

[14] = target: Lysosomal acid glucosylceramidase (Homo sapiens) (UniProt P04062); experiment: Glucocerebrosidase-p2 (AID 348; in the data active = potency below about 10 µM; note: potency is the fitted concentration of half-maximal effect); details: purified GBA, blue fluorogenic substrate, 40 min
Outline: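 Normal human glucocerebrosidase (0.2 nM) with blue fluorogenic substrate (80 uM final) in citrate/phosphate pH 5.9 with 10mM sodium taurocholate, 0.01% tween-20; 40 min RT, NaOH/glycine stop; fluorescence Ex 365/Em 440; AC50 from a titration from 0.6 nM upwards.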

[15] = AP1 Signaling Pathway (AID 357; active = well fitted curve in either direction with a large enough effect, not every such curve was filed as active;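 note: ME-180 reporter cells stimulated with EGF at its EC50 level; % is set by controls: 0 for no effect and ±100 for the full control effect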); details: ME-180 AP-1-bla reporter, EGF-induced, beta-lactamase ratio, 5 h; at 7.69 µM (top of the series) unless noted
Outline: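 A ratiometric CCF4 readout (405 nm excitation; 460 and 530 nm emission) quantified AP-1-driven beta-lactamase in ME-180 cells after 5 h with compound and EC50 EGF; AC50 values were derived for activators and inhibitors.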

[16] = qHTS Assay for Identification of Small Molecule Agonists for Hypoxia Response Element Signaling Pathway (AID 914; active = well fitted activation curve with a large enough effect in the signal ratio, with a control signal flat, not every such curve was filed as active; the % refers to the signal ratio; note: potency is the fitted concentration of half-maximal effect); details: ME-180 (cervical carcinoma) HRE-bla reporter, beta-lactamase ratio, CoCl2, 17 h; activation: stronger effect = higher value
Outline: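 HRE-bla ME-180 cells, overnight plating in Opti-MEM with 0.5% dialyzed FBS; cpd titration + EC50 CoCl2, 17 h, 37 degrees Celsius; CCF4 2.5 h RT; 460/530 nm ratio; AC50.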

[17] = target: Cytochrome P450 3A4 (Homo sapiens) (UniProt P08684); experiment: qHTS Assay for Inhibitors and Substrates of Cytochrome P450 3A4 (AID 884); note: % is set by controls: 0 for no effect and ±100 for the full control effect; nearly all actives have a fitted effect of over 50% in size
Outline: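 Luminescent readout of luciferin produced by CYP3A4 (20 nM) dealkylation of Luciferin-PPXE, 25 uM (its KM). NADPH-driven reaction ran 60 min at RT after 10 min compound preincubation; data scaled to 57 uM ketoconazole as 100% inhibition.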

[18] = Confirmation and Secondary Assay for Modulators of Hemoglobin Beta Chain Splicing at IVS2 654 locus (AID 910); note: % of control where 0% means no effect
Outline: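 HeLa cells stably carrying EGFP interrupted by mutant beta-globin IVS2-654 intron (CMV-driven) were treated with compound for 2 days at 37C; corrected splicing was scored as total peak GFP intensity per well (488 nm excitation, 500-520 nm emission).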

[19] = Confirmation and Secondary Assay for Modulators of Hemoglobin Beta Chain Splicing at IVS2 705 locus (AID 930);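 note: HeLa cells stably expressing the EGFP-705 splicing reporter; GFP fluorescence per well restored by corrected splicing of the IVS2-705 intron in EGFP; % of control where 0% means no effect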
Outline: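 Read-out: total peak GFP fluorescence per well (488 nm excitation, 500-520 nm emission) by laser-scanning cytometry. Cells: HeLa EGFP-705 splicing reporter, 2 days compound exposure in Optimem/2% FCS.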

[20] = measured here: cell count channel max response
[21] = measured here: lipid channel max response

Sequence of Ubiquitin carboxyl-terminal hydrolase 1 (Homo sapiens) (O94782 whole entry, looked up): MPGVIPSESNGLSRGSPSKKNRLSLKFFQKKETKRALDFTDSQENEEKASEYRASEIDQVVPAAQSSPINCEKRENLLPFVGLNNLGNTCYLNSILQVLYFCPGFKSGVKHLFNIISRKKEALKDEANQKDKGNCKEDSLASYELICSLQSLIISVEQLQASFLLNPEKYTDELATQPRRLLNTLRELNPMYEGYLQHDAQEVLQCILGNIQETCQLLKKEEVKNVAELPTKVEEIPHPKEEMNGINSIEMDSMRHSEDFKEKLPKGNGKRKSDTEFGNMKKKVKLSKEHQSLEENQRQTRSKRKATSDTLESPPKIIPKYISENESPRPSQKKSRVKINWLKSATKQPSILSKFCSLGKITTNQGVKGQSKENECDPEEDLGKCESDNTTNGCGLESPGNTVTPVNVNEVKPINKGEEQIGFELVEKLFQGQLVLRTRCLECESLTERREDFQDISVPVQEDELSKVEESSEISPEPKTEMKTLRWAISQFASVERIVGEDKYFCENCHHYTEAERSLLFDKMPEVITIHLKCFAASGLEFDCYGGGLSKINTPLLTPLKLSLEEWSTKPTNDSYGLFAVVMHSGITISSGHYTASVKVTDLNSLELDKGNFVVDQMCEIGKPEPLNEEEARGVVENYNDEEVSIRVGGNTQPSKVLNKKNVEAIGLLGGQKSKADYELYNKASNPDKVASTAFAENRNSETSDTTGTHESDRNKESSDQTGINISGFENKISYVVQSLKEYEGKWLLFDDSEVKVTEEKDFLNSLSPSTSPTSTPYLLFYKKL
Sequence of Cytochrome P450 1A2 (Homo sapiens) (P05177 whole entry, looked up): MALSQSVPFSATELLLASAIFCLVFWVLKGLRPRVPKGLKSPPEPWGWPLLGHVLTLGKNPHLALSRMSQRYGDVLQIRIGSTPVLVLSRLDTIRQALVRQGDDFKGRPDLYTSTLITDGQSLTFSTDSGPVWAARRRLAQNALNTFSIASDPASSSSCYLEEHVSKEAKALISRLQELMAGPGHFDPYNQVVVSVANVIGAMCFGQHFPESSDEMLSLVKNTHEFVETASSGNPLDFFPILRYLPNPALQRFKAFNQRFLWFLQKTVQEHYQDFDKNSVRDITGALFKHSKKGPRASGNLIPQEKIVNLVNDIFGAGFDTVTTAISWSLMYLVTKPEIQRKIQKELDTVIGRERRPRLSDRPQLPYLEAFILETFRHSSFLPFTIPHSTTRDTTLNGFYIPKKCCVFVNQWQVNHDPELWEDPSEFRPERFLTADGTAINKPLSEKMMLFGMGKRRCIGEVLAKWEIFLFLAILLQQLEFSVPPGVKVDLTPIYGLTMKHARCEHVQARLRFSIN
Sequence of Lysosomal acid glucosylceramidase (Homo sapiens) (P04062 whole entry, looked up): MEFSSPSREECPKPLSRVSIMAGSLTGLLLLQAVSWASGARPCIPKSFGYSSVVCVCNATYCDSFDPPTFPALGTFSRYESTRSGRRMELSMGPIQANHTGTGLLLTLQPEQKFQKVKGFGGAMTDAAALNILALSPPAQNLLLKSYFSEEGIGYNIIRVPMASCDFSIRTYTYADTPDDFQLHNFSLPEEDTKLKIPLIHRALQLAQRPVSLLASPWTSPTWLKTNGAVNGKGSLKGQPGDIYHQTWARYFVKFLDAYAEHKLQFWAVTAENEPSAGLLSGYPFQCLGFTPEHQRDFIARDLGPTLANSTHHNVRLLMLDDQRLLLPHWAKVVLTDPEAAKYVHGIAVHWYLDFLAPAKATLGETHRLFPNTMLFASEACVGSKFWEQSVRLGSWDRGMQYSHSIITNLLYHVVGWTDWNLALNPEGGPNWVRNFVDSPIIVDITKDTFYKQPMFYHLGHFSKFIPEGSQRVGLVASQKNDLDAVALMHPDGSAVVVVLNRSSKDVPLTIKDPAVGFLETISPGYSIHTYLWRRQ
Sequence of Dual specificity protein kinase CLK4 (Homo sapiens) (Q9HAZ1 whole entry, looked up): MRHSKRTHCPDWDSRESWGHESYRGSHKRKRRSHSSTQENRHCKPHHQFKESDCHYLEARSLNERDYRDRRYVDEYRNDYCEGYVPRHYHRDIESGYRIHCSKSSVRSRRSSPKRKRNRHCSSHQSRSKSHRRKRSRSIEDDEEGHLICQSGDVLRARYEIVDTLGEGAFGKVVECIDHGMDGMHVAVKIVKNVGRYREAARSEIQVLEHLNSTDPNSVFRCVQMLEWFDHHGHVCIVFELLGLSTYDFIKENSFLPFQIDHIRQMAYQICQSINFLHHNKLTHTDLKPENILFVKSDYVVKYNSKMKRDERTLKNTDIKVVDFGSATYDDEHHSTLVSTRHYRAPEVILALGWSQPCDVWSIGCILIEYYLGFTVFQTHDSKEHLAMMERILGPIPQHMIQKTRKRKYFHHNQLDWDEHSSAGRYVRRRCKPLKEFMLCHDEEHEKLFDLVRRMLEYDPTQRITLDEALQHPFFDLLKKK
Sequence of 3',5'-cyclic-AMP phosphodiesterase 4B (Homo sapiens) (Q07343 whole entry, looked up): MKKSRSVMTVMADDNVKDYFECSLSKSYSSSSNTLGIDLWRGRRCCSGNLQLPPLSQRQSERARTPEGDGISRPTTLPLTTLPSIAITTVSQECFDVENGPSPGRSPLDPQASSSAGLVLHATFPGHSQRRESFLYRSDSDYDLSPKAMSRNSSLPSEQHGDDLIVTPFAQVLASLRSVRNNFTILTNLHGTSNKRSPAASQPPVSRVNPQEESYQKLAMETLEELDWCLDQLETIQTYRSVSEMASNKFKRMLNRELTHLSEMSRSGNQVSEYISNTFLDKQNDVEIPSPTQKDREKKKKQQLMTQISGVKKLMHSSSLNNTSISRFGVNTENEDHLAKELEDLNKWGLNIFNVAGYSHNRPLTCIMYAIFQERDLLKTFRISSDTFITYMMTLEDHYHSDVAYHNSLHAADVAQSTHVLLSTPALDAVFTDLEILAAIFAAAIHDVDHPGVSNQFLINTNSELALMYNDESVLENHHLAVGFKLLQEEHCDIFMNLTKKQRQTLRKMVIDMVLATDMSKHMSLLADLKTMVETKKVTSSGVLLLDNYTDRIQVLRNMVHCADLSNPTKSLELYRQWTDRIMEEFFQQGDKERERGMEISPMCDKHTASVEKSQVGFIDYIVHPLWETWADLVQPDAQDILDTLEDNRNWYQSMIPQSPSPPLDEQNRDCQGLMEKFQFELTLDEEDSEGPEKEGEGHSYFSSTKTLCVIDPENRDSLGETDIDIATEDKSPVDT
Sequence of Glucocorticoid receptor (Homo sapiens) (P04150 whole entry, looked up, the tested form may be a part): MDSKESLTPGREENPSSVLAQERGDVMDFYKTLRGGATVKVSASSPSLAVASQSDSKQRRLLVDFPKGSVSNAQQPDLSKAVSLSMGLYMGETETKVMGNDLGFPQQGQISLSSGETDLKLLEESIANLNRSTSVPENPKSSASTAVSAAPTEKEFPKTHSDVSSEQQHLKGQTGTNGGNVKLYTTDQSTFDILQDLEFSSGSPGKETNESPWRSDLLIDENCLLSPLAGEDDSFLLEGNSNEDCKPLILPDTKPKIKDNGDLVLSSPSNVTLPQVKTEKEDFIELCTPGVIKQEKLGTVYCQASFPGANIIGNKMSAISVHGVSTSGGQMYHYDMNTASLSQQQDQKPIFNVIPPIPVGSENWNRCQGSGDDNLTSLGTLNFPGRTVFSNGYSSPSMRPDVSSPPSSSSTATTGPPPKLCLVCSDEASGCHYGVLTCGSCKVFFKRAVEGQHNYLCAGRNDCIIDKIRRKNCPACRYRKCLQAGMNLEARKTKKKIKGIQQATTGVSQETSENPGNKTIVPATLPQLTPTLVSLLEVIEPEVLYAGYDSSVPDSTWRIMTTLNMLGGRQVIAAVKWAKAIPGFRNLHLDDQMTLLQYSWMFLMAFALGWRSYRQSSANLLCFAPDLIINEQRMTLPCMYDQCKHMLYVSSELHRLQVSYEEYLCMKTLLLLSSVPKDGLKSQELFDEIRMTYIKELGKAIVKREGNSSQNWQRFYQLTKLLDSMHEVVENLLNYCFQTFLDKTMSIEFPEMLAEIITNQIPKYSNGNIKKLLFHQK
Sequence of Cytochrome P450 3A4 (Homo sapiens) (P08684 whole entry, looked up): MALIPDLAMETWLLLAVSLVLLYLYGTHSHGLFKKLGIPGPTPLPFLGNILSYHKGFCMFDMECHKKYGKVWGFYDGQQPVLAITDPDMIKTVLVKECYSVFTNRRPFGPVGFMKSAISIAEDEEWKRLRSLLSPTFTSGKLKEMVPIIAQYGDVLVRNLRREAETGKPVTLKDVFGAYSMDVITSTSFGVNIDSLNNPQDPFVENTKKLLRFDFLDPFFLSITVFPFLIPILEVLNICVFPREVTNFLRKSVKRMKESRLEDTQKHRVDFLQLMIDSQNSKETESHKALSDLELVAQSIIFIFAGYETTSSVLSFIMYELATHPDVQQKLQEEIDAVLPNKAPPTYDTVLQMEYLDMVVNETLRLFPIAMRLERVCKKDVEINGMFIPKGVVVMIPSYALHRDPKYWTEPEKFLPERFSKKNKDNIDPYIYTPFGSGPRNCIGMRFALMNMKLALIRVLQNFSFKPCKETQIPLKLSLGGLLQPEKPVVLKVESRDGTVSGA

Structure (SMILES): COc1ccccc1-c1ccc2ncnc(NCCN3CCOCC3)c2c1
- Potency [1]: 15.8 µM (active)
- activity change, negative = inhibition [2]: 5.89% (inactive)
- activity, negative = inhibition [3]: -7.65% (inactive)
- Potency [4]: > 46 µM (inactive)
- Potency [5]: > 46 µM (inactive)
- Potency [6]: inactive
- Potency [7]: inactive
- Potency [8]: inactive
- activity change, negative = inhibition [9]: -9.29% (inactive)
- max response [9, 20]: -4.88%
- max response [9, 21]: -15.2%
- Potency [10]: 14.1 µM (active)
- Potency [11]: 17.8 µM (active)
- Potency [12]: inactive

Structure (SMILES): COc1ccc(CNc2ncnc3ccc(-c4ccc(N(C)C)cc4)cc23)c(OC)c1
- Potency [1]: 2.51 µM (active)
- activity, negative = inhibition [3]: -9.37% (inactive)
- Potency [4]: > 46 µM (inactive)
- Potency [5]: > 46 µM (inactive)
- Potency [7]: inactive
- Potency [8]: inactive
- activity change, negative = inhibition [9]: 3.77% (inactive)
- max response [9, 20]: -26.6%
- max response [9, 21]: -24.8%
- Potency [10]: inactive
- Potency [13]: inactive
- Potency [12]: inactive

Structure (SMILES): COCCn1c(=O)c(-c2ccc(OC)cc2)nc2cnc(N3CCN(C)CC3)nc21
- Potency [14]: > 11.4 µM (inactive)
- activity change, negative = inhibition [15]: 29.4% (inactive)
- Potency [4]: > 9.22 µM (inactive)
- Potency [5]: > 46 µM (inactive)
- Potency [6]: inactive
- Potency [7]: inactive
- Potency [16]: 3.16 µM (active)
- activity change, negative = inhibition [9]: 6% (inactive)
- max response [9, 20]: 16%
- max response [9, 21]: 21%
- Potency [10]: inactive
- Potency [11]: inactive

Structure (SMILES): CN1CCN(c2ncc3nc(-c4cccs4)c(=O)n(Cc4cccs4)c3n2)CC1
- Potency [14]: > 11.4 µM (inactive)
- Potency [1]: 15.8 µM (active)
- Potency [4]: > 9.22 µM (inactive)
- Potency [5]: > 46 µM (inactive)
- Potency [7]: inactive
- Potency [8]: inactive
- activity change, negative = inhibition [9]: -5.19% (inactive)
- max response [9, 20]: 2.92%
- max response [9, 21]: -4.19%
- Potency [10]: inactive
- Potency [11]: inactive
- Potency [12]: inactive

Structure (SMILES): COc1ccccc1-c1ccc2ncnc(NCc3cnc(C)cn3)c2c1
- Potency [14]: > 11.4 µM (inactive)
- activity change, negative = inhibition [15]: -23.9% (inactive)
- Potency [1]: 6.31 µM (active)
- activity change, negative = inhibition [2]: 3.25% (inactive)
- activity, negative = inhibition [3]: -25.2% (inactive)
- Potency [4]: > 46 µM (inactive)
- Potency [5]: > 46 µM (inactive)
- Potency [6]: inactive
- Potency [7]: inactive
- Potency [8]: inactive
- activity change, negative = inhibition [9]: 2.78% (inactive)
- max response [9, 20]: 13.2%
- max response [9, 21]: 14%
- Potency [10]: 15.8 µM (active)
- Potency [11]: 17.8 µM (active)
- Potency [12]: inactive

Structure (SMILES): O=C(Cc1cccs1)NC1C(=O)N2C(C(=O)[O-])=C(C[n+]3ccccc3)CSC12 (stereo unspecified)
- Potency [17]: inactive
- Potency [18]: inactive
- outcome [19]: inactive
- activity change, negative = inhibition [9]: 7.61% (inactive)
- max response [9, 20]: 18%
- max response [9, 21]: 28.7%
- Potency [12]: 79.4 µM (active)

Structure (SMILES): COc1cccc(Nc2ncc3nc(C)c(=O)n(C[C@H]4CCCO4)c3n2)c1
- Potency [14]: > 11.4 µM (inactive)
- activity change, negative = inhibition [15]: -22.6% (inactive)
- activity change, negative = inhibition [2]: 8.96% (inactive)
- activity, negative = inhibition [3]: -10.3% (inactive)
- Potency [4]: > 9.22 µM (inactive)
- Potency [5]: > 46 µM (inactive)
- Potency [6]: inactive
- Potency [7]: inactive
- activity change, negative = inhibition [9]: -3.96% (inactive)
- max response [9, 20]: -4.6%
- max response [9, 21]: -7.75%
- Potency [11]: 17.8 µM (active)
- Potency [12]: inactive

From PubChem BioAssay (NCATS)
